The source made the active and inactive calls. How the source made its calls: active means hit-call score of the fitted dose curve at least 0.9, where 1 is the maximum; inactive means score below 0.9.
Key:
[1] = BSK_hDFCGF_SRB: Viability Assessment in the BioMAP Diversity Plus: hDFCGF Assay (AID 2283061); details: primary human foreskin fibroblasts;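 further: cells exposed to compound for 24 h before the read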
In short: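 Readout is SRB absorbance at 560 nm, reflecting total protein in parallel cultures of human foreskin fibroblasts harvested 24 h after chemical dosing. Activity was fitted bidirectionally relative to DMSO.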

[2] = read-out: TIMP metallopeptidase inhibitor 1 (TIMP1), TIMP1 (gene 7076); experiment: BSK_hDFCGF_TIMP1: BioMAP Diversity Plus: hDFCGF Assay for TIMP metallopeptidase inhibitor 1 (TIMP1) Biomarker Activity (AID 2283062); details: primary human foreskin fibroblasts; actives raise or lower the signal
In short: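 Human skin fibroblasts (primary), hDFCGF system; compound exposure 24 h; TIMP-1 by ELISA; bidirectional fit vs DMSO negative control; overt cytotoxicity by SRB in parallel wells.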

[3] = read-out: Monokine induced gamma interferon (MIG), CXCL9 (gene 4283); experiment: BSK_hDFCGF_MIG: BioMAP Diversity Plus: hDFCGF Assay for Monokine induced gamma interferon (MIG) Biomarker Activity (AID 2283063); details: primary human foreskin fibroblasts; actives raise or lower the signal
In short: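 Chemicals were added to primary human foreskin fibroblast cultures, which were sampled 24 h later. MIG levels were then quantified by ELISA and responses fitted in both directions relative to DMSO.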

[4] = read-out: Matrix Metallopeptidase 1 (MMP1), MMP1 (gene 4312); experiment: BSK_hDFCGF_MMP1: BioMAP Diversity Plus: hDFCGF Assay for Matrix Metallopeptidase 1 (MMP1) Biomarker Activity (AID 2283064); details: primary human foreskin fibroblasts; actives raise or lower the signal
In short: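 Primary human foreskin fibroblasts in the hDFCGF system were dosed with test chemical, and MMP1 was measured by ELISA 24 h later. Values come from bidirectional curve fitting against the DMSO baseline.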

[5] = read-out: Vascular cell adhesion molecule 1 (VCAM1), VCAM1 (gene 7412); experiment: BSK_hDFCGF_VCAM1: BioMAP Diversity Plus: hDFCGF Assay for Vascular cell adhesion molecule 1 (VCAM1) Biomarker Activity (AID 2283065); details: primary human foreskin fibroblasts; actives raise or lower the signal;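 on AC50: VCAM-1 protein level quantified by ELISA after 24 h chemical exposure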
In short: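 Human foreskin fibroblast primary cells, chemical exposure 24 h; VCAM-1 by ELISA; bidirectional fit, DMSO = negative control/baseline.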

[6] = read-out: Plasminogen activator inhibitor-1 (PAI1), SERPINE1 (gene 5054); experiment: BSK_hDFCGF_PAI1: BioMAP Diversity Plus: hDFCGF Assay for Plasminogen activator inhibitor-1 (PAI1) Biomarker Activity (AID 2283066); details: primary human foreskin fibroblasts; actives raise or lower the signal
In short: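 Human foreskin fibroblasts in the hDFCGF system were dosed with compound for 24 h; PAI-1 was quantified by ELISA. Bidirectional curve fitting used DMSO as negative control and baseline.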

[7] = read-out: Intercellular Adhesion Molecule 1 (ICAM1), ICAM1 (gene 3383); experiment: BSK_KF3CT_ICAM1: BioMAP Diversity Plus: KF3CT Assay for Intercellular Adhesion Molecule 1 (ICAM1) Biomarker Activity (AID 2283067); details: primary human keratinocytes with fibroblasts; actives raise or lower the signal
In short: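 ICAM-1 levels are measured by ELISA 24 h after dosing a primary human co-culture of keratinocytes and foreskin fibroblasts. Activity in either direction is fitted relative to DMSO vehicle.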

[8] = read-out: Interferon-gamma inducible Protein 10 (IP10), CXCL10 (gene 3627); experiment: BSK_KF3CT_IP10: BioMAP Diversity Plus: KF3CT Assay for Interferon-gamma inducible Protein 10 (IP10) Biomarker Activity (AID 2283068); details: primary human keratinocytes with fibroblasts; actives raise or lower the signal
In short: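 In a primary skin co-culture of keratinocytes and fibroblasts, IP-10 is quantified by ELISA at 24 h after dosing. SRB staining of parallel wells monitors overt toxicity. Curves are fitted both directions against DMSO.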

[9] = BSK_KF3CT_SRB: Viability Assessment in the BioMAP Diversity Plus: KF3CT Assay (AID 2283069); details: primary human keratinocytes with fibroblasts;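 further: total protein by sulforhodamine B staining as a cytotoxicity measure; read 24 h after compound addition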
In short: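 Human primary keratinocyte plus foreskin fibroblast co-culture exposed to chemicals for 24 h. Total protein measured by 0.1% sulforhodamine B staining after 10% TCA fixation, read at 560 nm; bidirectional fitting versus DMSO baseline.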

[10] = read-out: Interleukin-1 alpha (IL1a), IL1A (gene 3552); experiment: BSK_KF3CT_IL1a: BioMAP Diversity Plus: KF3CT Assay for Interleukin-1 alpha (IL1a) Biomarker Activity (AID 2283070); details: primary human keratinocytes with fibroblasts; actives raise or lower the signal
In short: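 Human keratinocyte plus foreskin fibroblast primary co-culture, sampled 24 h after chemical dosing. IL-1a measured by ELISA; responses fitted bidirectionally against DMSO baseline (negative control), so gain or loss of signal both count.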

[11] = read-out: TIMP metallopeptidase inhibitor 2 (TIMP2), TIMP2 (gene 7077); experiment: BSK_KF3CT_TIMP2: BioMAP Diversity Plus: KF3CT Assay for TIMP metallopeptidase inhibitor 2 (TIMP2) Biomarker Activity (AID 2283071); details: primary human keratinocytes with fibroblasts; actives raise or lower the signal
In short: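 Human primary keratinocyte/foreskin fibroblast co-culture dosed with chemical and sampled at 24 h. TIMP-2 levels quantified by ELISA; bidirectional fitting against DMSO negative control as baseline.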

[12] = read-out: Transforming growth factor beta 1 (TGFb1), TGFB1 (gene 7040); experiment: BSK_KF3CT_TGFb1: BioMAP Diversity Plus: KF3CT Assay for Transforming growth factor beta 1 (TGFb1) Biomarker Activity (AID 2283072); details: primary human keratinocytes with fibroblasts; actives raise or lower the signal
In short: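 Human keratinocyte plus foreskin fibroblast primary co-culture, dosed with chemical for 24 h. TGF-b1 quantified by ELISA. Activity fitted bidirectionally against DMSO negative control as baseline.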

[13] = read-out: C-C motif chemokine 2 (Homo sapiens) (UniProt P13500); experiment: BSK_KF3CT_MCP1: BioMAP Diversity Plus: KF3CT Assay for Monocyte Chemoattractant Protein 1 (MCP1/CCL2) Biomarker Activity (AID 2283073); details: primary human keratinocytes with fibroblasts; actives raise or lower the signal
In short: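 ELISA readout of MCP-1 after 24 h chemical dosing of a human skin primary co-culture of keratinocytes and foreskin fibroblasts. Activity was fitted in both directions against DMSO.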

[14] = read-out: Matrix Metallopeptidase 9 (MMP9), MMP9 (gene 4318); experiment: BSK_KF3CT_MMP9: BioMAP Diversity Plus: KF3CT Assay for Matrix Metallopeptidase 9 (MMP9) Biomarker Activity (AID 2283074); details: primary human keratinocytes with fibroblasts; actives raise or lower the signal;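 on AC50: MMP9 protein level quantified by ELISA in the co-culture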
In short: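 Keratinocyte plus foreskin fibroblast human primary skin co-culture was dosed with chemical and MMP-9 was quantified by ELISA 24 h later. Bidirectional curve fitting used DMSO as negative control and activity baseline.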

[15] = read-out: urokinase plasminogen activator (uPA), PLAU (gene 5328); experiment: BSK_KF3CT_uPA: BioMAP Diversity Plus: KF3CT Assay for urokinase plasminogen activator (uPA) Biomarker Activity (AID 2283075); details: primary human keratinocytes with fibroblasts; actives raise or lower the signal
In short: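 Human keratinocyte plus foreskin fibroblast primary co-culture exposed to chemical for 24 h. uPA levels were quantified by ELISA, and activity was fitted bidirectionally against a DMSO negative-control baseline.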

CD40, CD40 (gene 958) = experiment: BSK_LPS_CD40: BioMAP Diversity Plus: LPS Assay for CD40 Biomarker Activity (AID 2283076); details: primary human HUVEC with PBMC; actives raise or lower the signal
In short: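 Cells were dosed, incubated 24 h, then assayed for CD40 by ELISA. Gain or loss of signal was analysed relative to DMSO controls. The culture paired human umbilical vein endothelium with peripheral blood mononuclear cells.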

[16] = read-out: E-selectin (Homo sapiens) (UniProt P16581); experiment: BSK_LPS_Eselectin: BioMAP Diversity Plus: LPS Assay for Eselectin Biomarker Activity (AID 2283077); details: primary human HUVEC with PBMC; actives raise or lower the signal
In short: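 Primary human vascular co-culture (endothelium plus PBMC) was dosed with chemical, then E-selectin quantified by ELISA at 24 h. Endpoint values derive from bidirectional curve fitting relative to DMSO.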

[17] = read-out: Interleukin-8 (IL8), CXCL8 (gene 3576); experiment: BSK_LPS_IL8: BioMAP Diversity Plus: LPS Assay for Interleukin-8 (IL8) Biomarker Activity (AID 2283078); details: primary human HUVEC with PBMC; actives raise or lower the signal
In short: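 Readout is IL-8 by ELISA, taken 24 h after compounds were added to LPS-stimulated endothelial/PBMC co-cultures. Both increases and decreases relative to DMSO control were scored through bidirectional fitting.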

[18] = BSK_LPS_SRB: Viability Assessment in the BioMAP Diversity Plus: LPS Assay (AID 2283079); details: primary human HUVEC with PBMC;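 further: total protein by sulforhodamine B absorbance as a cytotoxicity measure; measured one day after compound addition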
In short: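 Readout is SRB absorbance at 560 nm (0.1% stain, TCA-fixed parallel cultures) as a total-protein cytotoxicity measure. Cells: primary human umbilical vein endothelium plus peripheral blood mononuclear cells, 24 h after chemical exposure; DMSO served as baseline.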

[19] = read-out: Interleukin-1 alpha (IL1a), IL1A (gene 3552); experiment: BSK_LPS_IL1a: BioMAP Diversity Plus: LPS Assay for Interleukin-1 alpha (IL1a) Biomarker Activity (AID 2283080); details: primary human HUVEC with PBMC; actives raise or lower the signal
In short: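 ELISA read-out of IL-1 alpha from a human primary vascular co-culture (endothelium plus PBMC) under LPS, sampled 24 hours post-dosing. Activity was fitted in both directions relative to DMSO controls.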

Measured: AC50

Sequence of E-selectin (Homo sapiens) (P16581 whole entry, looked up): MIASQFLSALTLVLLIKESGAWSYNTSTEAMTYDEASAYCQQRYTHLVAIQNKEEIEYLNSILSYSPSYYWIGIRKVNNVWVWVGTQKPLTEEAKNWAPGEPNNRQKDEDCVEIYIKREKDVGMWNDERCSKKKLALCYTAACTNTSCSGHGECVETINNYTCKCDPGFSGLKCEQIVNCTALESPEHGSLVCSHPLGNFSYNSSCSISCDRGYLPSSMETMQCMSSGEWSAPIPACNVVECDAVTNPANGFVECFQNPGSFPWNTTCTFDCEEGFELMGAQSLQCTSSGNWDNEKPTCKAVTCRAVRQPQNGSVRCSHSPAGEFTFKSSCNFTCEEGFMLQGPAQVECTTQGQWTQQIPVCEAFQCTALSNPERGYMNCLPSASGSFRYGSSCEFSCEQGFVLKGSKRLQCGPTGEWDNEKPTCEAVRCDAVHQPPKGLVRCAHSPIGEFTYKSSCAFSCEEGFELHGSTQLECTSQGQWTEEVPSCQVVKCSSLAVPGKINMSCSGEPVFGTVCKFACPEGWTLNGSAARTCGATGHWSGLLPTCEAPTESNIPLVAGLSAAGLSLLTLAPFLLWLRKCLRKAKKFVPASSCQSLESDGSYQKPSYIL

OC1CCCCC1
inactive: all assays above

CC(=O)NC1(c2cccc(F)c2)CCN(CC[C@@]2(c3ccc(Cl)c(Cl)c3)CN(c3ccccc3)C(=O)CO2)CC1
active: [1] 24.5 µM | [2] 26.7 µM | [3] 31.8 µM | [4] 30.2 µM | [5] 27 µM | [6] 23.8 µM | [8] 25.3 µM | [9] 25.1 µM | [14] 25.8 µM | [15] 27 µM | [17] 4.23 µM | [18] 12.8 µM | [19] 24.9 µM
inactive: [7] | [10] | [11] | [12] | [13] | CD40, CD40 (gene 958) | [16]

CCCOC(=O)c1ccc(O)cc1
inactive: all assays above

CCCCOCCO
inactive: all assays above

O=C(OCCOCCOC(=O)c1ccccc1)c1ccccc1
inactive: all assays above

CCCCCCCCCCCCN1CCCC1=O
active: [1] 34 µM | [2] 32.7 µM | [3] 39 µM | [4] 34.8 µM | [5] 33 µM | [6] 30.6 µM | [7] 36.8 µM | [8] 35.5 µM | [9] 33.4 µM | [10] 35.2 µM | [11] 31.3 µM | [12] 34.2 µM | [13] 34.3 µM | [14] 35 µM | [15] 36.7 µM | CD40, CD40 (gene 958) 32.2 µM | [16] 33.8 µM | [17] 31.3 µM | [18] 27.4 µM | [19] 33 µM

CC(C)(C)c1cccc(C(C)(C)C)c1O
active: [1] 35.7 µM | [2] 36.3 µM | [3] 34.9 µM | [4] 35.9 µM | [5] 35.5 µM | [6] 36.6 µM | [7] 37.9 µM | [8] 37.5 µM | [9] 33.8 µM | [10] 31 µM | [11] 37.1 µM | [12] 36.1 µM | [13] 34.4 µM | [14] 36.7 µM | [15] 39 µM
inactive: CD40, CD40 (gene 958) | [16] | [17] | [18] | [19]

CCN(CC)CCNc1ccc(CNC=O)c2sc3ccc(OC)cc3c(=O)c12
active: [1] 14.6 µM | [2] 13.1 µM | [3] 34.2 µM | [4] 10.7 µM | [5] 32.4 µM | [6] 11 µM | [7] 31.6 µM | [8] 30.8 µM | [9] 26.4 µM | [10] 22.3 µM | [11] 25 µM | [12] 26.7 µM | [13] 36.6 µM | [14] 17.5 µM | [15] 25.8 µM | CD40, CD40 (gene 958) 35.4 µM | [16] 13.1 µM | [17] 11.2 µM | [18] 25.3 µM | [19] 11.8 µM

c1ccc2cc3c(ccc4ccccc43)cc2c1
inactive: all assays above

CCCCCCCCCCCCCC[N+](C)(C)C
active: [1] 5.22 µM | [2] 5.39 µM | [3] 7.37 µM | [4] 9.7 µM | [5] 4.06 µM | [6] 2.85 µM | [7] 12.8 µM | [8] 4.81 µM | [9] 5.24 µM | [10] 3.96 µM | [11] 5.45 µM | [12] 0.925 µM | [13] 8.89 µM | [14] 3.52 µM | [15] 4.33 µM | CD40, CD40 (gene 958) 4.57 µM | [16] 10 µM | [17] 10.9 µM | [18] 5.37 µM | [19] 1.76 µM

CCOC(=O)CC(O)(CC(=O)OCC)C(=O)OCC
inactive: all assays above
